Our source for the Potency, outcome and activity change, positive = activation values is PubChem BioAssay (Tox21).

Assay [1] addresses Luciferin 4-monooxygenase (Photinus pyralis) (UniProt P08659). Kind of assay: qHTS assay to identify small molecule inhibitors of firefly luciferase (AID 1224835). Note: nearly all actives have a fitted effect of over 25% in size. Note: potency is the fitted concentration of half-maximal effect. The method in brief:
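Quantitative HTS format; KM concentrations of both substrates. Purified P. pyralis FLuc activity quantified from luminescence images.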

Assay [2] can be described thus: qHTS assay to identify small molecule agonists of the constitutive androstane receptor (CAR) signaling pathway - cell viability counter screen (AID 1224836). Note: nearly all actives have a fitted effect of over 45% in size. In short, it runs like this: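 HepG2-CYP2B6-hCAR, 2500 cells/well, 4 h pre-incubation; cpd 15 conc + PK11195 0.75 uM final; 23 h, 37 C/5% CO2; CellTiter-Fluor, fluorescence.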
Assay [3] can be described thus: qHTS assay to identify small molecule antagonists of the constitutive androstane receptor (CAR) signaling pathway - cell viability counter screen (AID 1224837). Note: nearly all actives have a fitted effect of over 45% in size. The method in brief: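 Read-out: CellTiter-Fluor fluorescence after 23 hr at 37 C/5% CO2. Cells: HepG2 double-stable for hCAR and CYP2B6-2.2kb. Compounds tested at 15 concentrations in the presence of CITCO, final concentration 50 nM.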

Assay [4] concerns the target Nuclear receptor subfamily 1 group I member 3 (Homo sapiens) (UniProt Q14994). Kind of assay: qHTS assay to identify small molecule antagonists of the constitutive androstane receptor (CAR) signaling pathway (AID 1224838).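 Note: HepG2 cells stably expressing hCAR with CYP2B6 luciferase reporter stimulated by CITCO; nearly all actives have a fitted effect of over 40% in size.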 The method in brief: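 Read-out: ONE-Glo luciferase luminescence after 30 min at room temperature. HepG2-CYP2B6-hCAR double-stable cells, compounds in 15-point titration plus 50 nM CITCO final, 24 h at 37 C/5% CO2.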

Assay [5] shares this target. As to the kind of experiment: qHTS assay to identify small molecule agonists of the constitutive androstane receptor (CAR) signaling pathway (AID 1224839).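 For activation: HepG2 cells stably carrying human CAR and a CYP2B6 luciferase reporter.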 Note: nearly all actives have a fitted effect of over 15% in size. Note: potency is the fitted concentration of half-maximal effect. In short, it runs like this:
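HepG2-CYP2B6-hCAR cells, 2500/well, 4 h pre-incubation; compounds 15 conc.; PK11195 0.75 uM final; 24 h, 37 C/5% CO2; ONE-Glo luciferase read.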

Assay [6] in a line: qHTS assay to identify small molecule antagonists of the estrogen related receptor signaling pathway with the pleiotropic PPARgamma coactivator (PGC) from Tox21 10K library - cell viability counter screen (AID 1224840; active = well fitted cell-killing curve with a large enough effect in the repeat runs, not every such curve was filed as active; note: nearly all actives have a fitted effect of over 40% in size). In short, it runs like this: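 Fluorescence read-out of CellTiter-Fluor viability reagent, added after cells had been exposed to compound in DMSO for 17.5 h at 37 C; 30 min development at 37 C/5% CO2. Cells: PGC/ERR line, 2,000/well.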

The target in assay [7] is Thyrotropin receptor (Homo sapiens) (UniProt P16473). As to the kind of experiment: qHTS assay to identify small molecule agonists of the thyroid stimulating hormone receptor (TSHR) signaling pathway (AID 1224843; calls by dose curve; note: nearly all actives have a fitted effect of over 45% in size). In short, it runs like this: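 Using 15 concentrations per compound in triplicate, cAMP production was monitored in TSHR-HEK293 cells after 30 min compound incubation at RT; HTRF reagents followed, with fluorescence intensity recorded after 1 h.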
Chain of Thyrotropin receptor (Homo sapiens) (P16473 whole entry, looked up): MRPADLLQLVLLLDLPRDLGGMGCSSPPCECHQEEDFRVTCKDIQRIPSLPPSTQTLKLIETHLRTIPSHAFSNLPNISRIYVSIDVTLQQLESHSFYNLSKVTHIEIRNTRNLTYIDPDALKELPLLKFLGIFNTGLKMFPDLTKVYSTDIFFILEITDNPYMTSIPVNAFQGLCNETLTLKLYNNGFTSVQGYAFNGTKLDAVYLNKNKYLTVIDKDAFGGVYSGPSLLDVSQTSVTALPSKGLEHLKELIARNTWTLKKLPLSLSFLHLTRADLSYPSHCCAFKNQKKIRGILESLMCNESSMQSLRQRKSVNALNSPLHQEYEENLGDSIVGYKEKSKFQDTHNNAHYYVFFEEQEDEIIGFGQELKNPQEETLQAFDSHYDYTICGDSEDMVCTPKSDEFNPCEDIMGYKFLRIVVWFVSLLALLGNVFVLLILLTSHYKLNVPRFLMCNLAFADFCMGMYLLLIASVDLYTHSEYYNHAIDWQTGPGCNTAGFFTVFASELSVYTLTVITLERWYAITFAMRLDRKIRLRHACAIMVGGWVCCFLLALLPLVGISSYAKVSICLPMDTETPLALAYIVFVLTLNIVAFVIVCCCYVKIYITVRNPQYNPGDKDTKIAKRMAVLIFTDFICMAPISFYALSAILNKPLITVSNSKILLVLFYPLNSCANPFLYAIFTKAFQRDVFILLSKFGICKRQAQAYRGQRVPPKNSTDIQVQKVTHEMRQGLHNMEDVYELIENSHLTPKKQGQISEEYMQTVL

Assay [8] is described as follows: qHTS assay to identify small molecule agonists of the hypoxia (HIF-1) signaling pathway - cell viability counter screen (AID 1224844; calls by dose curve; note: nearly all actives have a fitted effect of over 50% in size; note: potency is the fitted concentration of half-maximal effect). In short, it runs like this: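 CellTiter-Glo luminescence read-out, 30 min RT, taken in the same wells as the beta-lactamase HRE reporter assay; HRE-bla ME-180 cells, 0.5% dialyzed FBS, 17 hr compound treatment at 37C, 5% CO2.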

Assay [9] can be described thus: qHTS assay to identify small molecule agonists of H2AX (AID 1224845; active = well fitted activation curve with a large enough effect in the signal ratio in the repeat runs, not every such curve was filed as active; the % refers to the signal ratio; note: potency is the fitted concentration of half-maximal effect). In short, it runs like this: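 Wild-type CHO-K1 cells plated overnight, then exposed 3 hr at 37C to compounds at 15 concentrations (0.76% DMSO). Lysed, then HTRF anti-pH2AX(S139)-cryptate/anti-H2AX-d2 detection after 24 hr at room temperature; emissions 665 and 620 nm.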
Assay [10] in a line: qHTS assay to identify small molecule agonists of H2AX - cell viability counter screen (AID 1224847; calls by dose curve; note: top concentration of the series differs between compounds; nearly all actives have a fitted effect of over 30% in size). In short, it runs like this: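 Cells plated first: CHO-K1, 1000 per well in 10% FBS medium, incubated overnight at 37C. Then 15-point compound titration added (final DMSO 0.76%) for 3 hr. Finally CellTiter-Glo added and luminescence read.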
Assay [11] is described as follows: qHTS RealTime-Glo MT Cell Viability Assay in HepG2 cells - 24 hour (AID 1224867). Note: nearly all actives have a fitted effect of over 50% in size. In short, it runs like this:
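Luminescence read-out: viable HepG2 cells reduce a prosubstrate to a NanoLuc substrate, giving a signal proportional to live cell number. Reads taken at 0, 8, 16, 24, 32 and 40 h of compound exposure at 37 C.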

The nature of assay [12]: qHTS RealTime-Glo MT Cell Viability Assay in HEK293 cells - 32 hour (AID 1224868). Note: nearly all actives have a fitted effect of over 50% in size. Note: potency is the fitted concentration of half-maximal effect. The method in brief: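 Nonlytic real-time viability readout: viable cells convert prosubstrate to NanoLuc substrate, giving luminescence proportional to live cell number. HEK293, 600 cells/well, compound added after 5 h, continuous culture at 37 C.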
A short description of assay [13]: A CellTox Green Cytotoxicity Assay to monitor cytotoxicity in HEK293 cells - 0 hour (AID 1224869). Note: nearly all actives have a fitted effect of over 50% in size. In short, it runs like this: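 Read-out: fluorescence of a cell-impermeant cyanine dye staining DNA of dead cells, proportional to cytotoxicity. HEK293, 600 cells/well with reagent, compound (23 nL DMSO) added after 5 h; reads at 0, 8, 16, 24, 32, 40 h.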
The nature of assay [14]: qHTS RealTime-Glo MT Cell Viability Assay in HepG2 cells - 40 hour (AID 1224870). Note: nearly all actives have a fitted effect of over 50% in size. In short, it runs like this:
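HepG2 cells mixed with RealTime-Glo MT reagents (NanoLuc plus cell-permeant prosubstrate) were seeded at 600 cells/well, incubated 5 h at 37 C/5% CO2, then pinned with compounds in DMSO; nonlytic luminescence tracked viability during 40 h treatment.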

A short description of assay [15]: qHTS assay to identify small molecule agonists of the hypoxia (HIF-1) signaling pathway (AID 1224846; active = well fitted activation curve with a large enough effect in the signal ratio in the repeat runs, not every such curve was filed as active; the % refers to the signal ratio). In short, it runs like this: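 Beta-lactamase FRET read-out (CCF4-AM substrate) from ME-180 cells carrying an HRE-driven bla reporter, after 17 hrs compound exposure at 37C/5% CO2. Cells were seeded at 2,000 per well in 0.5% dialyzed FBS medium and preincubated 5 hrs.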

Assay [16] in a line: qHTS assay to identify small molecule antagonists of the estrogen related receptor (ERR) signaling pathway from Tox21 library - cell viability counter screen (AID 1224834). Note: nearly all actives have a fitted effect of over 30% in size. In short, it runs like this:
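Multiplexed viability counter screen in ERR cells: 17.5 h compound exposure at 37 C, CellTiter-Fluor added, 30 min at 37 C/5% CO2, fluorescence read.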

The nature of assay [17]: qHTS assay to identify small molecule antagonists of the estrogen related receptor signaling pathway with the pleiotropic PPARgamma coactivator (PGC) from Tox21 10K library (AID 1224841; call rule not given here). In short, it runs like this: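 Luminescence read-out (One-Glo luciferase reagent, 30 min at room temperature) from PGC/ERR cells exposed to DMSO-dissolved test compounds for 18 h at 37 C; cells, 2,000 per well, had been preincubated 6 h before compound transfer.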

Assay [18] is described as follows: qHTS assay to identify small molecule agonists of the estrogen related receptor signaling pathway with the pleiotropic PPARgamma coactivator (PGC) from Tox21 10K library (AID 1224842). Note: nearly all actives have a fitted effect of over 15% in size. The method in brief:
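PGC/ERR reporter cells (NTP line) were seeded 2,000 per well, rested 6 h at 37 C/5% CO2, then pin-dosed with compounds in DMSO for 18 h at 37 C; luciferase read by One-Glo luminescence after 30 min at room temperature.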

Assay [19] in a line: qHTS assay to identify small molecule antagonists of the estrogen related receptor (ERR) signaling pathway from Tox21 library (AID 1224848). Note: nearly all actives have a fitted effect of over 50% in size. In short, it runs like this:
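Tox21 10K compounds in DMSO tested for ERR pathway antagonism in NTP's ERR cell line; 18 h, 37 C exposure; ONE-Glo luminescence.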

Assay [20] in a line: qHTS assay to identify small molecule agonists of the estrogen related receptor (ERR) signaling pathway from Tox21 library (AID 1224849; calls by dose curve; note: nearly all actives have a fitted effect of over 15% in size). The following applies: ERR reporter cell line, ONE-Glo luciferase, 18 h; at 92.4 µM (top of the series) unless noted. The method in brief:
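Luminescence readout (ONE-Glo, 30 min RT) after 18 h compound exposure at 37 C of NTP-supplied ERR reporter cells; cells were plated 6 h before compound addition by pin tool.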

Unmarked numbers belong to inactive results. Inconclusive results are not listed. Active and inactive are the calls of the source. Unless noted, calls come from the whole dose curve; as a rule, active = well fitted curve in the direction sought with a large enough effect in the repeat runs; inconclusive = weak or mixed curves; inactive = no such curve, though single readings can be large; an effect the other way counts as inactive or inconclusive.
% is set by controls: 0 for no effect and ±100 for the full control effect.

Chain of Luciferin 4-monooxygenase (Photinus pyralis) (P08659 whole entry, looked up): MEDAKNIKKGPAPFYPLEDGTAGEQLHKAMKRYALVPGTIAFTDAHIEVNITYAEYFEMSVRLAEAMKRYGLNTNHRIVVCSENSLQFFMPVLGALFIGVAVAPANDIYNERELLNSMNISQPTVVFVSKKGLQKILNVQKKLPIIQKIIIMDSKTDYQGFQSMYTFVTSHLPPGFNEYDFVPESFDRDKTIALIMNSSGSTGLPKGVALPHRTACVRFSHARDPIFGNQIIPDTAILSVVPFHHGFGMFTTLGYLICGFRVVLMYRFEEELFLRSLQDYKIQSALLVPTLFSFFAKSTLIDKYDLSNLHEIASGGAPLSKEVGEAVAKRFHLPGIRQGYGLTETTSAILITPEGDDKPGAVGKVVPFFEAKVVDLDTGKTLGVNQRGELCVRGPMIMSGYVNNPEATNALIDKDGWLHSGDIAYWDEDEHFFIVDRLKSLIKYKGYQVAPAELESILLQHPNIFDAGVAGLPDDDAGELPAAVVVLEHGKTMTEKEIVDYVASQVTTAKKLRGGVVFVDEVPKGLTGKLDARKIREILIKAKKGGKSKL
Chain of Nuclear receptor subfamily 1 group I member 3 (Homo sapiens) (Q14994 whole entry, looked up): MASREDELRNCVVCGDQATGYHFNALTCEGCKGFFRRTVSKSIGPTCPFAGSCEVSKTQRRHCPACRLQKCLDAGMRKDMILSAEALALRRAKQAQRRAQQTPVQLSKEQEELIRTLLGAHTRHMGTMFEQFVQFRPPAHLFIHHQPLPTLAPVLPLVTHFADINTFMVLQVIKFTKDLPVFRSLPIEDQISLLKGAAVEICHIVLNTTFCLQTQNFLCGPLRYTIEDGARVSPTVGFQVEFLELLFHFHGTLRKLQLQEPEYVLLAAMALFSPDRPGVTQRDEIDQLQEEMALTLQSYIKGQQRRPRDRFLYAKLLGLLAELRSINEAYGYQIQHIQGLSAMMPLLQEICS

Take `O=C1CCCN1CCO`: the Potency result in assay [1], in assay [2], in [3], in assay [4], in assay [5] and in [6] was “inactive” throughout. Also, the Potency entry in assay [7], in assay [9], in assay [10], in assay [12], in assay [13] and in assay [14] was “inactive” throughout. For the same molecule, in assay [8], the Potency is 21.9 µM (active). Moreover, the result in assay [11] was inactive.

On to `CC1(C)C(=O)NC(=O)N1CO`, for which the Potency entry in [1], in [2], in assay [3], in [4], in assay [5] and in [6] was “inactive” each time. Also, the Potency result in assay [7], in [8], in [9], in assay [10], in [12] and in [13] was “inactive” in each case. Further, in [14], the Potency entry is “inactive”. The molecule was called inactive in assay [15].

With `CCCC(=O)OCc1ccccc1`, the Potency result in [16], in assay [2], in assay [3], in assay [6], in [17] and in assay [18] was “inactive” in each case. Moreover, the Potency result in assay [7], in assay [8], in assay [9], in [10], in [19] and in [12] was “inactive” throughout. Moreover, the Potency result in assay [14] is “inactive”. For the same molecule, the molecule was classed as inactive in assay [15] and in [11]. For the same molecule, the activity change, positive = activation in assay [20] is 0.0767%.

For `O=C(O)c1ccccc1[N+](=O)[O-]`, the Potency entry in assay [16], in assay [2], in assay [6], in assay [7], in assay [8] and in assay [9] was “inactive” throughout. For the same molecule, the Potency entry in assay [10], in assay [12], in assay [13] and in [14] was “inactive” each time. In addition, the molecule was called inactive in [15] and in [11].

Turning to `CCCOC(C)=O`, the Potency entry in assay [1], in [2], in [3], in [4], in assay [5] and in assay [6] was “inactive” each time. Also, the Potency result in assay [7], in assay [9], in assay [10], in assay [12], in assay [13] and in assay [14] was “inactive” each time. In addition, the outcome in [15] and in [11] was inactive.

Consider `O=C1c2ccccc2C(=O)C1c1ccc2ccccc2n1`, for which the Potency in assay [1] is 0.111 µM (active); in assay [5], 6.05 µM (active). Moreover, the Potency entry in assay [2], in [3], in [4], in assay [6], in assay [7] and in assay [8] was “inactive” in each case. Also, the Potency result in assay [9], in assay [10] and in assay [14] was “inactive” throughout. The outcome in assay [15] and in assay [11] was inactive.

As for `O=C(Cl)c1cc(Cl)cc(Cl)c1`, the Potency entry in assay [16], in assay [2], in assay [4], in assay [5], in assay [6] and in [7] was “inactive” in each case. The Potency entry in assay [8], in assay [9], in assay [10], in assay [12], in assay [13] and in assay [14] was “inactive” in each case. For the same molecule, the call in [15] and in assay [11] was inactive.

Regarding `Oc1ccc(Oc2ccccc2)cc1`, the Potency entry in [16], in assay [2], in [6], in [7], in assay [8] and in [13] was “inactive” in each case. Moreover, the Potency entry in assay [14] was “inactive”. In addition, the Potency in assay [9] was 38.1 µM (active); in assay [12], 16.5 µM (active). Also, the outcome in assay [15] and in assay [11] was inactive.
